Screening data from PubChem BioAssay.
An excerpt weighted towards active compounds, which were near 1.3% of everything screened.
NCOA2 inhibitor: inhibits human steroid receptor coactivator 2. Q15596. HEK293 GAL4-SRC2 luciferase reporter, luminescence. inhibition, % at 9 µM. 370,000 tested, 0.17% active. AID 651957;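 active means inhibition above the mean inhibition of all tested compounds plus 3 SD, set per campaign, cut at about 52% in these data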
NR5A2 inv ag: NR5A2 inverse agonism in reporter assay; O00482; HEK293T StAR-luciferase reporter, LRH-1 transfected, 24 h; inhibition, % at 3.6 µM; 360,000 tested, 0.13% active;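 active means inhibition above the mean inhibition of all tested compounds plus 3 SD, cut at about 73% in these data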
Gli-Sufu antag: antagonists of Gli-Sufu signaling | 340,000 tested, 0.74% active | Sufu-KO-LIGHT fibroblasts, Gli luciferase reporter luminescence | inhibition, % at 5 µM | AID 588413;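 active means inhibition above about 55%, limit read from the data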
NR2F2 inh: NR2F2 (human) inhibition, primary screen | inhibition, % at 8.6 µM | HEK293T NGFI-A luciferase reporter, luminescence | 370,000 tested, 0.7% active | P24468 | AID 686940;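 active means inhibition above a per-plate cutoff, mean inhibition of test wells between control levels plus 3 SD, cut at about 38% in these data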;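 further: cells cotransfected with COUP-TFII expression vector driving the NGFI-A reporter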
Target sequence (P24468 whole entry, looked up): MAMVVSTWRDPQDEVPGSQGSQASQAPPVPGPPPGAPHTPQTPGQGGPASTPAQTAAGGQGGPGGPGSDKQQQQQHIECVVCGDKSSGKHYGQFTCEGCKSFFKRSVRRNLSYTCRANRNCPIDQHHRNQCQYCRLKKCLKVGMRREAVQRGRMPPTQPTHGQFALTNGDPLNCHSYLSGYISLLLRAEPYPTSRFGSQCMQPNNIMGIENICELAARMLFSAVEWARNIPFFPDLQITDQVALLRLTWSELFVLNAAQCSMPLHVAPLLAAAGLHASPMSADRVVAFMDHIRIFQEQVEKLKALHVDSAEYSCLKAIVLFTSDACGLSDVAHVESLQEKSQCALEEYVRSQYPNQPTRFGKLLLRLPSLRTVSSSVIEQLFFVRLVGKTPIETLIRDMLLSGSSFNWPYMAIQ
SRC1 inh: inhibits human SRC1 coactivator. inhibition, % at 3.6 µM. Q15788. HEK293 GAL4-SRC1 luciferase reporter, luminescence. 360,000 tested, 0.12% active;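 active means inhibition above the campaign mean plus 3 SD, with each screening campaign given its own cutoff, cut at about 60% in these data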
SRC3 inh: inhibitors of human steroid receptor coactivator 3 (SRC3). HEK293 GAL4-SRC3 luciferase reporter, luminescence. inhibition, % at 3.6 µM. 360,000 tested, 0.17% active. AID 588352;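 active means inhibition above a per-campaign cutoff, the mean of all compounds plus 3 SD, cut at about 60% in these data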;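 further: higher means less SRC3-driven luciferase light from the GAL4 reporter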
Gal4-VP16 ctr: VP16 inhibition counter-screen for COUP-TFII; shares compounds with NR2F2 inh; HEK293 Gal4-VP16 luciferase reporter, luminescence; inhibition, % at 8.5 µM; 2,500 tested, 25% active; AID 687007; in the data active means inhibition above about 13%
COUP-TFII conf: COUP-TFII (NR2F2) inhibition, confirmation assay. AID 687008. HEK293 NGFI-A luciferase reporter, luminescence. shares compounds with NR2F2 inh. inhibition, % at 8.5 µM. 2,500 tested, 45% active;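 active means mean inhibition over three repeats above a set limit taken from the earlier primary screen, cut at about 38% in these data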
Of the large screens only hits and unclear results are named; the others gave an inactive call (follow-up assays come after a bar, where shown).

COc1cccc(-c2ccc3c(c2)C2c4cnnn4-c4ccccc4C(=O)N2CC3)c1 (centres undefined)	none (no result: NR5A2 inv ag, Gli-Sufu antag, SRC1 inh, SRC3 inh)
COc1ccc(C(c2nnnn2-c2ccc(OC)cc2)N2CCC(n3c(=O)[nH]c4ccccc43)CC2)cc1 (centres undefined)	none (no result: Gli-Sufu antag)
COC(=O)C12CCc3c(ccc4cc(OC)ccc34)C1=CC(=O)C2 (centres undefined)	none
COC(=O)C1=C(c2ccc(-c3ccccc3)c(F)c2)C[C@@H]2CC[C@H]1N2C(=O)N1CCCC1	NR2F2 inh 67 | Gal4-VP16 ctr inactive | COUP-TFII conf 47
CCC1(c2ccccc2)C(=O)NC(=S)NC1=O	none
O=C(O)c1ccc(-[n+]2c(-c3ccccc3)cc(-c3ccccc3)cc2-c2ccccc2)cc1	none
CC1(C)CC(N(CCc2ccccc2)Cc2ccccc2)CCO1 (centres undefined)	none
CC(C)(C)c1ccc(C(=O)C2CCCN(C3CCC3)C2)cc1 (centres undefined)	none
CC1CCC/C=C/C2CC(O)CC2C(O)/C=C/C(=O)O1 (centres undefined)	NR5A2 inv ag 77, Gli-Sufu antag 88, NR2F2 inh 59 | Gal4-VP16 ctr inactive | COUP-TFII conf inactive
O=C1C(=O)c2cccc3cccc1c23	none
CC1(C)CC(=O)C(C2(O)C(=O)NC(=O)NC2=O)=C(O)C1	none
COc1ccccc1N1CCN(Cc2ccccc2)CC1	none
CC(N)C(=O)NC1C2C(=C(O)CC(O)C2O)C(=O)OC1(C)C(Cl)Cl (centres undefined)	NCOA2 inhibitor 64, NR5A2 inv ag 97, Gli-Sufu antag 76, NR2F2 inh 76, SRC1 inh 93, SRC3 inh 91 | Gal4-VP16 ctr inactive | COUP-TFII conf 57
CCOC(=O)[C@]12Cc3cc(Cl)ccc3[C@H]1N(C1CCCCC1)C(=O)c1cc(OC)ccc12	NR5A2 inv ag 97, NR2F2 inh 59 (no result: Gli-Sufu antag, SRC1 inh, SRC3 inh) | Gal4-VP16 ctr 53 | COUP-TFII conf 60
CCOC(=O)[C@]12Cc3ccc(C)cc3[C@H]1N(C1CCCCC1)C(=O)c1cc(OC)ccc12	NR2F2 inh 52 (no result: Gli-Sufu antag, SRC1 inh, SRC3 inh) | Gal4-VP16 ctr 23 | COUP-TFII conf inactive
N#CC[N+]1(CCCNP2(=O)C=C(c3ccccc3)OC(c3ccccc3)=C2)CCOCC1	none
CC(=O)NC1=C(N2CC2C)C(=O)C(NC(C)=O)=C(N2CC2C)C1=O (centres undefined)	none
C/C(=N\N1CCCCCC1)c1c(O)n(-c2ccccc2C)c(=O)[nH]c1=O	none
CC(O)C1C=CC=CC(=O)OC2CC3OC4C5OC5(C)C(O)CC4(COC(=O)C(O)C(C)CCO1)C2(C)C31CO1 (centres undefined)	NCOA2 inhibitor 73, NR5A2 inv ag 100, Gli-Sufu antag 92, NR2F2 inh 92, SRC1 inh 96, SRC3 inh 94 | Gal4-VP16 ctr 25 | COUP-TFII conf 92
CCOC(=O)c1c(C)n(Cc2ccco2)c2c1cc(O)c1ccccc12	none
O=C(Nc1ccncc1)c1cccn(Cc2ccccc2)c1=O	NR2F2 inh 66 | Gal4-VP16 ctr inactive | COUP-TFII conf 51
O=C(NC1CCCCC1)N1Cc2cc(Br)ccc2-n2nncc2C1	none (no result: NR5A2 inv ag, Gli-Sufu antag, SRC1 inh, SRC3 inh)
CN1CCN(c2ccc([N+](=O)[O-])c3no[n+]([O-])c23)CC1	NCOA2 inhibitor 94, NR5A2 inv ag 93, Gli-Sufu antag 65, NR2F2 inh 98, SRC1 inh 96, SRC3 inh 94 | Gal4-VP16 ctr 96 | COUP-TFII conf 109
CCOC(=O)C1(CCc2ccccc2)CCN(Cc2cccc3c2OCO3)CC1	none
CN(c1ccc(OCC(=O)N2CCN(C/C=C/c3ccccc3)CC2)cc1)S(=O)(=O)c1cccs1	NR2F2 inh 38 | Gal4-VP16 ctr inactive | COUP-TFII conf 38
O=[N+]([O-])[N-][n+]1cnn(Cc2ccc(Cl)cc2)c1	none
C[C@@H]1O[C@@H](O[C@H]2C[C@@H](O)[C@]3(CO)[C@@H]4C(CC[C@]3(O)C2)[C@@]2(O)CC[C@H](C3COC(=O)C3)[C@@]2(C)C[C@H]4O)[C@H](O)[C@H](O)[C@H]1O (some centres undefined)	NR5A2 inv ag 99, NR2F2 inh 64, SRC3 inh 67 | Gal4-VP16 ctr 14 | COUP-TFII conf 58
COc1ccc(-c2nn(CCC#N)cc2C(=O)Nc2cccc([N+](=O)[O-])c2)cc1OC	none
CC1=CC2OC3CC4OC(=O)C=CC=CC(=O)OCCC(C)C(O)C(=O)OCC2(CC1)C4(C)C31CO1 (centres undefined)	NCOA2 inhibitor 71, NR5A2 inv ag 99, Gli-Sufu antag 92, NR2F2 inh 90, SRC1 inh 95, SRC3 inh 94 | Gal4-VP16 ctr 17 | COUP-TFII conf 87
C=C1C(=O)O[C@@H]2C[C@@H](C)[C@@H]3C=CC(=O)[C@@]3(C)[C@@H](OC(=O)CC(=O)O[C@H]3[C@@H]4C(=C)C(=O)O[C@@H]4C[C@@H](C)[C@@H]4C=CC(=O)[C@]43C)[C@H]12	NCOA2 inhibitor 94, NR5A2 inv ag 87, Gli-Sufu antag 93, NR2F2 inh 98, SRC1 inh 66, SRC3 inh 74 | Gal4-VP16 ctr 96 | COUP-TFII conf 109
COC1CC2C=C(C)C=CC=CC(=O)NC(c3ccccc3)CC=CCCC(O)CC(=O)C2=C1O (centres undefined)	NR5A2 inv ag 99, NR2F2 inh 72, SRC3 inh 78 (no result: Gli-Sufu antag) | Gal4-VP16 ctr 50 | COUP-TFII conf 73
C[C@]12CC[C@H](O)C[C@H]1CC[C@@H]1[C@@H]2C[C@@H](O)[C@]2(C)[C@@H](C3=CC(=O)OC3)CC[C@]12O	NR5A2 inv ag 103, NR2F2 inh 81, SRC3 inh 75 | Gal4-VP16 ctr 29 | COUP-TFII conf 58
CC(C)(O)/C=C/C(=O)C(C)(O)C1C(O)CC2(C)C3CC=C4C(C=C(O)C(=O)C4(C)C)C3(C)C(=O)CC12C (centres undefined)	NCOA2 inhibitor 75, Gli-Sufu antag 89, NR2F2 inh 44, SRC3 inh 67 | Gal4-VP16 ctr 61 | COUP-TFII conf 65
CCCCN1CCN(C(=O)COc2cc(=O)n(C)c3ccccc23)CC1	none (no result: NR5A2 inv ag, Gli-Sufu antag, SRC1 inh, SRC3 inh)
Cc1ccccc1-[n+]1c(-c2ccccc2)cc(-c2ccccc2)cc1-c1ccccc1	Gli-Sufu antag 77, NR2F2 inh 68, SRC3 inh 67 | Gal4-VP16 ctr 22 | COUP-TFII conf 77
CCN1/C(=C/C=C/C2=[N+](CC)c3ccccc3C2(C)C)C(C)(C)c2ccccc21	NR5A2 inv ag 98, NR2F2 inh 92, SRC1 inh 72, SRC3 inh 82 (no result: Gli-Sufu antag) | Gal4-VP16 ctr 42 | COUP-TFII conf 90
CC(C)c1oc(=O)cc2c1[C@@H](O)[C@H]1OC(=O)[C@@]3(C)CC[C@@H](O)[C@@]2(C)C13 (some centres undefined)	NR2F2 inh 42, SRC3 inh 62 | Gal4-VP16 ctr inactive | COUP-TFII conf inactive
Oc1ccccc1-[n+]1c(-c2ccccc2)cc(-c2ccccc2)cc1-c1ccccc1	none
